Screens as filed in PubChem.
DT40 TDP1 no CPT: qHTS for Inhibitors of human tyrosyl-DNA phosphodiesterase 1 (TDP1): qHTS in cells in absence of CPT | Potency, µM (titrated, usually from 46.2 µM), for inactives: top-dose activity change, negative = growth inhibition, usual class: inhibitors | DT40 Tdp1-/- hTDP1 cells, no CPT, ATP luminescence, 48 h | hit rate 15% among 420,000; also: potency is read from the fitted curve at half-maximal effect; nearly all actives have a fitted effect of over 55% in size
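Stably hTDP1-transfected Tdp1-null chicken DT40 cells were treated with library compounds minus camptothecin and grown for at least 48 hr at 37 °C, after which cellular ATP was quantified by luminescence.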
ELG1 repair inh: inhibitors of ELG1-dependent DNA repair in HEK293T cells; HEK293T ELG1-luciferase reporter, luminescence, 16 h; DNA damage induced by 5-fluorouridine; Potency, µM (top dose mostly 46.1 µM), without a hit: at the top dose activity change, negative = inhibition, usual class: inhibitors; hit rate 2.3% among 330,000; also: potency is read from the fitted curve at half-maximal effect; nearly all actives have a fitted effect of over 55% in size
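Overnight (16 hr) co-exposure of 2,000 cells/well to 5-fluorouridine and compound at 37 °C preceded detection. Luciferase was quantified via ONE-Glo luminescence; loss of signal denotes inhibition.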
HT1080 IDH1KD tx: toxicity to HT-1080 IDH1 knockdown cells (counter line). HT-1080 IDH1 knockdown viability, ATP luminescence, 48 h. Potency, µM (series often up to 46.1 µM), for inactives: top-dose activity, negative = toxicity, hits mostly cytotoxic. hit rate 2% among 360,000;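 also: potency is read from the fitted curve at half-maximal effect; 0% = DMSO wells and -100% = cell-free medium wells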
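Knockdown cells (IDH1KD HT-1080) received compounds 2 h after plating at 750 cells/well and were kept 48 h at 37 °C in 5% FBS RPMI. A CellTiter-Glo luminescence read gave % activity for curve fitting.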
IL1B secr inh: blocks inflammasome-driven IL-1 beta release | THP-1 LPS/ATP IL-1B secretion, AlphaLISA, 16 h; hits give low values | activity change, % at 57.5 µM | hit rate 4.7% among 360,000; in the data active = activity change below about -50%; inconclusive = mostly about -30% to -49%
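Secreted IL-1B measured by AlphaLISA bead assay after 16 h compound exposure of THP-1 cells; compounds (final up to 57.5 uM) added 1 h before LPS (250 ng/mL) and ATP (1.25 mM) stimulation; lower signal means less secretion.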
HT1080NT lethal: kills 2HG-producing HT-1080-NT fibrosarcoma cells | HT-1080-NT fibrosarcoma viability, CellTiter-Glo ATP luminescence, 48 h | Potency, µM (top dose mostly 46.1 µM), inactives show top-dose activity, negative = less viability, usual class: cytotoxic | hit rate 1.6% among 360,000 | AID 686970;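 also: NT is the 2HG producing partner of a matched IDH1 knockdown line; potency is read from the fitted curve at half-maximal effect; 0% = DMSO-treated cells and -100% = media-only wells without cells; nearly all actives have a fitted effect of over 55% in size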
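A 48-hour cytotoxicity screen used HT-1080-NT cells plated 2 hours before compound delivery. ATP-based CellTiter-Glo luminescence measured viability, normalized to DMSO and no-cell controls.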
DT40 TDP1 CPT: growth inhibition of DT40 Tdp1-/-;hTDP1 cells with camptothecin (screen for TDP1 inhibitors); chicken DT40 Tdp1-/-;hTDP1 cells + 20 nM CPT, ATP luminescence, 48 h; hit rate 12% among 420,000; Potency, µM (doses to about 46.2 µM), without a hit: at the highest dose activity change, negative = growth inhibition, actives largely listed as inhibitors; also: potency is read from the fitted curve at half-maximal effect; nearly all actives have a fitted effect of over 55% in size
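Cell growth measured by CellTiter-Glo luminescence after a minimum 48 h, 37 C compound exposure with 20 nM CPT in Tdp1-knockout DT40 cells stably expressing hTDP1, seeded 400/well; qHTS titration format.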
* marks the source's active call; other numbers are inactive results; ? = inconclusive; · = no result shown; [ ] = another dose, or the depositor's remark. In the library only some 19% were active in any assay of this set; here they are far more common. Unless noted, calls follow the shape of the dose curve; as a rule, active = well fitted curve in the direction sought with a large enough effect; inconclusive = small, poorly fitted or top-dose-only effect, or another doubt; inactive = no such curve, though single readings can be large; an effect the other way counts as inactive or inconclusive. Unless noted, % is scaled to controls: 0 for no effect and ±100 for the full control effect.

SMILES	DT40 TDP1 no CPT	ELG1 repair inh	HT1080 IDH1KD tx	IL1B secr inh	HT1080NT lethal	DT40 TDP1 CPT
COC(=O)c1cc(Sc2c(Cl)cccc2Cl)ccn1	2.3µM*	-5%	?	32	-19%	-25%
O=C1NC[C@@H](CCCCN2C[C@H](Cc3ccc(O)cc3)N(CC3CCCCC3)C(=O)C2=O)N(CCc2ccccc2)C1=O	-5%	·	11%	-17	1%	0%
Cc1ccccc1S(=O)(=O)NC(=O)C1(C)CCN1C(=O)C1(c2ccc(Cl)cc2)CCC1 (centres undefined)	-21%	·	24%	0	25%	?
Cc1ccc(C)c(NC(=O)Cc2ccc(S(=O)(=O)N3CCCCC3)s2)c1	?	-15%	2%	-12	0%	-7%
COCCNC(=O)c1ccccc1-c1nc(-c2ccccc2OC)no1	-7%	-14%	2%	-1	-13%	-26%
CN1CCN(C(=O)c2ccccc2Nc2ccc(SC(F)F)cc2)CC1	16µM*	-5%	3%	-18	0%	?
Cc1ccc(/C=C/C(=O)NCCc2ccccc2)o1	29µM*	?	-2%	-27	-3%	5.8µM*
CCc1ccc(NC(=O)C2CCN(S(=O)(=O)c3cccs3)CC2)cc1	?	?	-29%	-80*	?	?
CCOC(=S)SCc1cn2ccc(C)cc2n1	?	8%	10%	-57*	9%	?
CCc1cccc(C)c1NC(=O)c1cc(S(=O)(=O)NCc2ccccc2Cl)ccc1F	26µM*	·	·	·	·	21µM*
COc1cccc(CN(C)C(=O)c2[nH]c(C)c(C(C)=O)c2C)c1OC	12µM*	?	-25%	53	-15%	18µM*
CCN(CC)S(=O)(=O)c1cc(NS(=O)(=O)c2cccs2)ccc1C	5.8µM*	-19%	0%	14	6%	-23%
CCCn1cc(S(=O)(=O)c2ccc(OC)cc2)c(=O)c2cc(OC)ccc21	17%	-2%	-2%	-11	-3%	-4%
Cc1nn(-c2ccc(N3CCOCC3)nn2)c(C)c1CCC(=O)NCc1ccc(Cl)cc1	-18%	·	·	·	·	?
CO[C@H]1CN(C)C(=O)c2ccc(NC(=O)c3ccc4c(c3)OCO4)cc2OC[C@H](C)N(CC2CC2)C[C@@H]1C	?	·	9%	33	6%	?
CCCc1ccc(S(=O)(=O)N2CCN(C(C)C(=O)NCc3ccccc3)CC2)cc1 (centres undefined)	?	-7%	-8%	18	-1%	?
Cn1c(=O)c2c(nc(N3CCOCC3)n2CCSc2ncccn2)n(C)c1=O	23µM*	0%	4%	9	11%	21µM*
COc1cccc(-c2cnc(C(O)c3ccc(SC)cc3)[nH]2)c1 (centres undefined)	16µM*	·	-16%	15	8%	?
C[C@]12C(=O)N(c3ccc(F)cc3)C(=O)N1[C@@H]1c3ccccc3OC[C@@H]1[C@H]2c1ccccc1	18µM*	-5%	-23%	-10	0%	?
Cc1coc(NC(=O)CSc2nc(-c3ccc(Cl)cc3)cc(C(F)(F)F)c2C#N)n1	?	3%	-24%	43	?	21µM*
COC(=O)[C@@]12CCCCN1[C@H](c1ccc(SC3CCCCC3)cc1)[C@@H]1C(=O)N(C)C(=O)[C@@H]12	?	2%	5%	0	3%	?
Cc1cc(C(=O)N[C@H](c2ccccc2)[C@@]2(C)C[C@@H]2[C@@H](C)C(=O)Nc2ccc3ccccc3c2)n(C)n1	23µM*	?	-16%	0	-24%	?
O=C(O)c1ccccc1NS(=O)(=O)c1cccc2cccnc12	-15%	-3%	11%[9.24 µM]	20	9%	-8%
